# Experimental data published in paper PMC11062922 (Nature Chemical Biology, 2023).
# Where two headings read alike, the source gives them in different places.
# Assays:
# Set-up in all cases: species or system human, MV4-11 + K-562 + COLO205 + SK-N-BE2 + OVCAR-8
# DYRK1A = conditions: read-out: apparent Kd, compound concentrations: 100 nM and 1000 nM (sheet 'Samples'), n = 1
# AKT2 = conditions: read-out: apparent Kd; compound concentrations: 100 nM and 1000 nM (sheet 'Samples'), CATDS: 4.5642212363568399E-2; n = 1
# ACVR1B = conditions: read-out: apparent Kd, n = 1
# ACVR1 = conditions: read-out: apparent Kd, n = 1
# BTK = conditions: read-out: apparent Kd; compound concentrations:100 nM and 1000 nM (sheet 'Samples'); n = 1
# CSK = conditions: read-out: apparent Kd; compound concentrations:100 nM and 1000 nM (sheet 'Samples'); n = 1
# DDR1 = conditions: read-out: apparent Kd, n = 1
# EPHA1 = conditions: read-out: apparent Kd, n = 1
# FLT3 = conditions: read-out: apparent Kd; compound concentrations:100 nM and 1000 nM (sheet 'Samples'); n = 1
# FRK = conditions: read-out: apparent Kd, n = 1
# LYN = conditions: read-out: apparent Kd; compound concentrations:100 nM and 1000 nM (sheet 'Samples'); n = 1
# SIK2 = conditions: read-out: apparent Kd, n = 1
# SRC = conditions: read-out: apparent Kd, compound concentrations: 100 nM and 1000 nM (sheet 'Samples'), n = 1
# TNK2 = conditions: read-out: apparent Kd; compound concentrations:100 nM and 1000 nM (sheet 'Samples'); n = 1
# ZAK = conditions: read-out: apparent Kd, n = 1
# AURKB = conditions: read-out: apparent Kd; compound concentrations: 100 nM and 1000 nM (sheet 'Samples'), CATDS: 0.169613052671825; n = 1
# [1] = compound concentrations:100 nM and 1000 nM (sheet 'Samples')
smiles,measurement,setting,value
COc1ccccc1CCNC1=NC(=O)/C(=C/c2ccc3ncccc3c2)S1 [RO4503316-000],potency estimated from few doses,DYRK1A; CATDS: 0.20132255504791199,128 nM
O=C1N=C(N[C@@H](CO)c2ccccc2)S/C1=C\c1ccc2ncccc2c1 [RO4554340-000],potency estimated from few doses,DYRK1A; CATDS: 0.16734351378465701,1030 nM
COc1ccccc1CNC1=NC(=O)/C(=C/c2ccc3ncccc3c2)S1 [RO4503315-000],potency estimated from few doses,DYRK1A; CATDS: 8.6327639243549595E-2,596 nM
COc1ccc(Nc2nccc(N3CCC(NC(=O)Nc4ccc5c(c4)OCO5)C3)n2)cc1 (centres unmarked) [GSK1379745A],potency estimated from few doses,AKT2,1150 nM
CCN(CC)CCOc1ccc(Nc2ncc3cc(-c4c(Cl)cccc4Cl)c(=O)n(C)c3n2)cc1 [SB-601273],potency estimated from few doses,ACVR1B; [1],170 nM
same,potency estimated from few doses,ACVR1; [1],218 nM
same,potency estimated from few doses,BTK,318 nM
same,potency estimated from few doses,CSK,838 nM
same,potency estimated from few doses,DDR1; [1],165 nM
same,potency estimated from few doses,EPHA1; [1],2.59 nM
same,potency estimated from few doses,FLT3,891 nM
same,potency estimated from few doses,FRK; [1],103 nM
same,potency estimated from few doses,LYN,111 nM
same,potency estimated from few doses,SIK2; [1],55.3 nM
same,potency estimated from few doses,SRC; CATDS: 2.2831439455092799E-2,137 nM
same,potency estimated from few doses,TNK2,87.3 nM
Nc1nc(-c2cccnc2)c(-c2ccnc3ccccc23)s1 [GW684083X],potency estimated from few doses,ZAK; [1],1440 nM
CN1C(=O)c2ccccc2N(C)c2nc(Nc3cnn(C4CCNCC4)c3)ncc21 [XMD-17-51],potency estimated from few doses,"ACVR1B; compound concentrations: 100 nM and 1000 nM (sheet 'Samples'), CATDS: 2.1196121470028601E-2",383 nM
same,potency estimated from few doses,"ACVR1; compound concentrations: 100 nM and 1000 nM (sheet 'Samples'), CATDS: 1.6735726463305099E-2",805 nM
same,potency estimated from few doses,AURKB,6.84 nM
same,potency estimated from few doses,"DDR1; compound concentrations: 100 nM and 1000 nM (sheet 'Samples'), CATDS: 1.7451025116255701E-2",697 nM
same,potency estimated from few doses,"SIK2; compound concentrations: 100 nM and 1000 nM (sheet 'Samples'), CATDS: 2.05809527554131E-2",416 nM
same,potency estimated from few doses,SRC; CATDS: 1.6357706357996601E-2,875 nM
Cc1ccc(O)cc1Nc1ccnc2cc(-c3ccccn3)ccc12.Cl [GW440139A],potency estimated from few doses,"ACVR1B; compound concentrations: 100 nM and 1000 nM (sheet 'Samples'), CATDS: 0.14783179697021401",9.88 nM
same,potency estimated from few doses,"ACVR1; compound concentrations: 100 nM and 1000 nM (sheet 'Samples'), CATDS: 2.9577067141002798E-2",556 nM
same,potency estimated from few doses,"EPHA1; compound concentrations: 100 nM and 1000 nM (sheet 'Samples'), CATDS: 6.90247660864724E-2",38.9 nM
Cl.Oc1cccc(Nc2ccnc3cc(-c4ccncc4)ccc23)c1 [GW494601A],potency estimated from few doses,"ACVR1B; compound concentrations: 100 nM and 1000 nM (sheet 'Samples'), CATDS: 4.2820592961585899E-2",73.7 nM
same,potency estimated from few doses,"ACVR1; compound concentrations: 100 nM and 1000 nM (sheet 'Samples'), CATDS: 4.3782572898148998E-2",69 nM
same,potency estimated from few doses,"EPHA1; compound concentrations: 100 nM and 1000 nM (sheet 'Samples'), CATDS: 8.3232336419421196E-2",14.3 nM
same,potency estimated from few doses,"FRK; compound concentrations: 100 nM and 1000 nM (sheet 'Samples'), CATDS: 2.21362656072501E-2",843 nM
same,potency estimated from few doses,"SIK2; compound concentrations: 100 nM and 1000 nM (sheet 'Samples'), CATDS: 2.1329898966899598E-2",1020 nM
same,potency estimated from few doses,"ZAK; compound concentrations: 100 nM and 1000 nM (sheet 'Samples'), CATDS: 1.9718010562251101E-2",1580 nM
